Compounds with a hit are over-represented: about 2% of the library has one in this group of screens.
STK33 kin inh – STK33 kinase inhibitors, primary screen, biochemical, luminescence, ADP-Glo, MBP substrate | Serine/threonine-protein kinase 33 (Homo sapiens), Q9BYT3 | inhibition, % at 12.5 µM | 27,000 compounds, 0.44% hits; in the data active means inhibition above about 20%
ID4 SMM – binders of human ID4 protein, primary screen, biochemical, small molecule microarray, single point; DNA-binding protein inhibitor ID-4 (Homo sapiens), P47928; Flag-ID4 binding, fluorescence F/B; calls only; 31,000 compounds, 1.2% hits; AID 624137, 2012; call rule not given here;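 further: a binder raises fluorescence above local background on the spot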
Target sequence (P47928 whole entry, looked up): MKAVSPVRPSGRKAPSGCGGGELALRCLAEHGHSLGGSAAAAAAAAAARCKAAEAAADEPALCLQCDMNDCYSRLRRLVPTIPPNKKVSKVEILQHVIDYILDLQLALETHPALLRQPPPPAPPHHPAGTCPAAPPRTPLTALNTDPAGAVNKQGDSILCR
p53 PUMA act – mutant p53 pathway re-activators, primary screen, cell-based, SW480, luciferase, single point, HTS; SW480 PUMA-promoter luciferase, p53 mutant reactivation; activation, % at 9.98 µM; 28,000 compounds, 1.5% hits; in the data active means activation above about 52%
Active calls of the source: *; i = inactive; ? = inconclusive; . = no result given; + = active, no number.

SMILES	STK33 kin inh	ID4 SMM	p53 PUMA act
COc1ccc(-c2nc3ccccc3s2)cc1NC(=O)COc1ccc(Cl)cc1Cl	-2	i	74*
CCOc1cccc2cc(C(=O)NCc3ccco3)c(=O)oc12	-3	i	25
O=C(NCc1ccc(F)cc1)[C@H]1C[C@H]2C(=O)N[C@@H](Cc3ccccc3)C(=O)N2[C@H]1c1cccc(OCCO)c1	5	+	.
CC(C)OC(=O)c1cn(Cc2c(F)cccc2F)c2sc(-c3ccc(NC(=O)C(C)C)cc3)c(CN(C)Cc3ccccc3)c2c1=O	.	+	-51
CCn1c(SCC(=O)Nc2cc(C)c(Cl)cc2OC)nnc1-c1cnccn1	0	i	-7
COc1ccc(-c2csc3ncn(CC(N)=O)c(=O)c23)cc1OC	-1	i	12
CCc1ccc(OCC(=O)Nc2ccc3oc(-c4ccccc4)nc3c2)cc1	-1	i	?
Cc1ccc(NC(=O)COc2cc(C)c(Br)c(C)c2)c([N+](=O)[O-])c1	5	i	11
CN(C)CCCNC(=O)[C@@]1(c2ccc([N+](=O)[O-])cc2)CC(=O)N(CC23CC4CC(CC(C4)C2)C3)[C@@H]1c1ccc(CO)cc1	8	i	.
COc1cc(S(=O)(=O)n2nnc3ccccc32)c(OC)cc1Cl	2	+	6
Cc1ccc(NC(=O)CSc2nnc(-c3ccc(C(C)(C)C)cc3)o2)c(C)c1	-4	i	-7
CCOc1ccc(OCC(=O)Nc2ccc(C)cc2[N+](=O)[O-])cc1	2	i	32
O=S(=O)(c1ccc(Cl)cc1)N1CCc2ccccc21	2	.	.
Cc1ccnc(SCC(=O)Nc2cccc(C(F)(F)F)c2)n1	-2	i	-10
C=CCNC(=O)[C@H]1[C@@H]2C(=O)O[C@@H](c3ccccc3)[C@@H](c3ccccc3)N2[C@@H](c2ccc(O)cc2)[C@]12C(=O)N(C(=O)OCCOC)c1ccccc12	4	.	.
COc1ccccc1NC(=O)c1ccc(OC(C)C(=O)Nc2cc(Cl)ccc2C)cc1 (stereo unspecified)	1	i	13
COc1cccc(C=NC=Nc2cccc(OC)c2)c1	.	i	38
O=[N+]([O-])c1ccccc1OCCCCSc1ncccn1	7	i	23
N#C/C(=C\c1ccc(O)c(O)c1)C(=O)c1ccc(O)c(O)c1	31*	i	7
O=C(CSc1nc2ccc(NC(=O)c3ccccc3F)cc2s1)c1cccc([N+](=O)[O-])c1	0	i	76*
COC(=O)Cc1c(C)c2cc(Cl)c(OC(C)C(C)=O)cc2oc1=O (stereo unspecified)	-3	i	68*
Cc1ccc(-c2cnc(-c3ccc(Br)cc3)o2)cc1	.	i	72*
CC(Oc1ccc(Cl)cc1Cl)C(=O)Nc1cccc(-c2nc3ccccc3o2)c1 (stereo unspecified)	-3	i	9
COc1cc(/C=C/c2cc(O)cc(O[C@@H]3O[C@H](CO)[C@@H](O)[C@H](O)[C@H]3O)c2)ccc1O[C@@H]1O[C@H](CO)[C@@H](O)[C@H](O)[C@H]1O	10	.	15
COc1ccc(NC(=O)CNC(=O)c2ccccc2C)cc1	-4	i	29
SMILES	STK33 kin inh	ID4 SMM	p53 PUMA act
O=C(O)COc1ccc(OCCNC[C@@H](O)COc2ccccc2)cc1	.	+	6
C=C(C)[C@H]1C[C@@]2(C)C(=CC1=O)CC[C@@H](O)[C@@H]2C	0	i	-11
CCn1c(SCC(=O)Nc2c(C)cc(C)cc2C)nnc1-c1ccc(Br)cc1	2	i	-1
O=C1O[C@H](c2ccccc2)[C@H](c2ccccc2)N2[C@H]1[C@@H](C(=O)O)[C@]1(C(=O)Nc3ccc(C#CC4(O)CCCCCC4)cc31)[C@H]2c1ccccc1OCCO	12	.	.
CCC(C)CCCCCCCCC1CC(=O)NC(CCC(N)=O)C(=O)NC(CC(C)C)C(=O)NC(CC(C)C)C(=O)NC(C(C)C)C(=O)NC(CC(=O)O)C(=O)NC(CC(C)C)C(=O)NC(C(C)C)C(=O)O1 (stereo unspecified)	-8	i	-64
Cc1ccc(NC(=O)COc2ccc(CO)cc2Cl)cc1	2	i	6
COC(=O)c1c(NC(=S)Nc2ccc(CC(=O)O)cc2)sc(C)c1C	-1	+	0
CCn1c(SCC(=O)Nc2c(Cl)cc(Cl)cc2Cl)nnc1-c1ccccc1F	2	i	-2
COc1ccc(OCC(=O)Nc2ccc(-c3nc4ccccc4s3)c(Cl)c2)cc1	1	i	-10
C=C1C(=O)O[C@@H]2/C=C(/CO[C@@H]3O[C@H](CO)[C@@H](O)[C@H](O)[C@H]3O)CC/C=C(/C=O)C[C@H](O)[C@@H]12	1	.	14
O=C(Nc1ccc(Cl)cc1)Nc1ccccc1C(=O)NCc1ccco1	4	i	80*
COC(=O)c1cc(-c2ccccc2)sc1NC(=S)Nc1ccn(C)n1	0	i	48
CC1(C)CC(=O)c2c(O)cc(OCC(=O)c3ccc(-c4ccccc4)cc3)cc2O1	3	i	-19
Cc1ccc(-c2nnc(N3CCN(C(=O)CSc4nc(C)cc(C)n4)CC3)c3ccccc23)cc1	1	+	-11
COc1cccc(NC(=O)CSc2ncnc3scc(-c4ccc(C)cc4)c23)c1	2	i	-7
COc1ccc([N+](=O)[O-])cc1NC(=O)CN(c1ccc(I)cc1)S(C)(=O)=O	0	i	-16
O=C(NC(=S)Nc1ccc(Cl)c(C(=O)O)c1)c1cccc(COc2ccccc2)c1	-1	+	2
C[C@@H]1CN([C@@H](C)CO)S(=O)(=O)c2ccc(-c3cccc(C(=O)N(C)C)c3)cc2O[C@H]1CN(C)C(=O)Nc1ccc(F)cc1	.	.	5
COC(=O)C(Cc1c[nH]c2ccccc12)NC(=O)C(NC(=O)C(C)NC(=O)/C=C/C(=O)O)C(C)c1c[nH]c2ccccc12 (stereo unspecified)	154*	i	.
O=C(c1cc2cc(Br)ccc2oc1=O)N1CCN(CCN2C(=O)c3cccc4cccc(c34)C2=O)CC1	8	i	65*
COc1cc2ncnc(Nc3cccc(Br)c3)c2cc1OC	0	.	16
O=C(CSc1nnc(-c2ccc(Cl)cc2)o1)Nc1ccc(I)cc1	0	i	24
O=C(O)C1C2C=CC(O2)C1C(=O)Nc1ccc(S(=O)(=O)N2CCc3ccccc32)cc1 (stereo unspecified)	-2	+	-9
Cc1cc(OCC(=O)Nc2ccccc2C(N)=O)c(C)cc1Br	0	i	32
O=C1O[C@@H](c2ccccc2)[C@@H](c2ccccc2)N2[C@@H](c3ccc(OCCO)cc3)[C@]3(C(=O)Nc4ccc(C#CCCO)cc43)[C@@H](C(=O)N3CCCCCCC3)[C@H]12	14	.	.
SMILES	STK33 kin inh	ID4 SMM	p53 PUMA act
OC(COc1ccc2ccccc2c1Br)Cn1cnc(-c2ccccc2)c1 (stereo unspecified)	1	i	5
Cc1cc(OCC(=O)NCc2ccccn2)c(C)cc1Br	-1	i	119*
Cc1ccccc1-n1nnnc1SCC(=O)Nc1cccc(Cl)c1Cl	2	i	0
O=C(COc1ccc(Br)cc1)Nc1cccc(-c2nnc(-c3ccccc3)o2)c1	-2	i	109*
COc1cc2c(cc1OC)CN(C(=O)[C@@H]1[C@H]3C(=O)O[C@H](c4ccccc4)[C@H](c4ccccc4)N3[C@H](c3ccccc3OCCO)[C@@]13C(=O)Nc1ccccc13)CC2	8	i	.
Cc1cc(Cl)ccc1N(CC(=O)Nc1cc(Cl)cc(Cl)c1)S(C)(=O)=O	2	i	-9
CCCc1nnc2n1N=C(c1ccc(Br)cc1)CS2	.	i	7
COc1ccc(CN(C)C[C@@H]2Oc3c(NC(=O)Nc4ccc5c(c4)OCO5)cccc3C(=O)N([C@@H](C)CO)C[C@H]2C)cc1	.	i	23
O=C1N[C@@H](Cc2ccccc2)C(=O)N2[C@@H]1C[C@@H](C(=O)NCc1ccc(F)cc1)[C@H]2c1ccc(O)cc1	-9	+	.

From PubChem
